Screening data as filed in PubChem.
Most compounds without a hit are left out; they make up all but 4.9% or so of the library.
Beta cell apopt: beta cell apoptosis inhibition | protection from apoptosis, % (test concentration not listed) | 300,000 compounds, 0.8% hits | INS-1E cytokine-induced death, ATP luminescence, 48 h; percent of positive-control rescue, neutral wells zero;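 active means Every replicate reaches about 75%, or at least half do and their mean reaches it too, limit read from the data; inconclusive means At least half of replicates reach the limit but their mean does not; inactive means Under half of replicates reach the limit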;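 further: 0% = cytokine-treated negative control wells and 100% = positive control rescue; higher means more ATP so stronger rescue from cytokine killing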
PP5 primary: inhibitors of human protein phosphatase 5 (PP5) | purified PP5c, OMFP substrate fluorescence | 320,000 compounds, 0.18% hits | AID 1987 | inhibition, % at 6.7 µM;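 active means inhibition above the campaign's mean inhibition across all tested compounds plus 3 SD, cut at about 9.5% in these data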;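 further: 0% = DMSO only and 100% = 100 µM cantharidin control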
Target sequence (P53041 whole entry, looked up): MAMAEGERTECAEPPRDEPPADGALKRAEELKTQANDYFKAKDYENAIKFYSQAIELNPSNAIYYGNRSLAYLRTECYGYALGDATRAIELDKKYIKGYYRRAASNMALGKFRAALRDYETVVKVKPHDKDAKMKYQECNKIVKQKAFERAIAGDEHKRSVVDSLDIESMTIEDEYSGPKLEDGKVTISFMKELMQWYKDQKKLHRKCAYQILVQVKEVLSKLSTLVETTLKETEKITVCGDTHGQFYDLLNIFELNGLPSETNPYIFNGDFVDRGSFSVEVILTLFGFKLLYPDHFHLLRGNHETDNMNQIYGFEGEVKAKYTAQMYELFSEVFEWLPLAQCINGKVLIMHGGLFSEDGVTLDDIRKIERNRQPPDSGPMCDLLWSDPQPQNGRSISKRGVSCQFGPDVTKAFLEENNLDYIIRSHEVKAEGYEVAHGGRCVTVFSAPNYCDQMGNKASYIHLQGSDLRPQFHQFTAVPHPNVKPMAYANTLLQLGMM
Mdm2 MdmX PPI: human Mdm2/MdmX binding inhibition | O15151+Q00987 | SaOS-2 split-luciferase Mdm2/MdmX complementation, luminescence | inhibition, % at 8 µM | 330,000 compounds, 3% hits;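 active means inhibition of at least 50% at 8 µM in the primary screen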
PP1 inh: PP1-alpha (human) inhibition in PP5 counter-screen; P62136; AID 2235; purified PP1alpha, OMFP fluorescence; inhibition, % at 6.7 µM; 320,000 compounds, 0.9% hits;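 active means inhibition above the mean inhibition of all tested compounds plus 3 SD, computed separately for each screening campaign, cut at about 15% in these data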
CSC inhib: cancer stem cell inhibition. inhibition, % at 7.5 µM. cancer stem cell-like cells viability, luminescence. 300,000 compounds, 1.1% hits; in the data active means inhibition above about 75%; inconclusive means no clear call, values can overlap the other calls; tested in HMLE shEcad cells
Calb FLC: C. albicans growth modulation with fluconazole; C. albicans CaCi-2 (fluconazole-resistant clinical isolate) + fluconazole, Alamar Blue growth, 48 h; 300,000 compounds, 0.57% hits; growth inhibition, % (concentration not given with the values);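 active means growth inhibition above about 58% in most replicates, limit read from the data, passing the limit was not always enough; inconclusive means exactly half the replicates above a set limit; inactive means most replicates below a set limit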;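 further: all wells also contain fluconazole at 8 µg/ml as a sub-toxic cotreatment; 0% = median of DMSO wells and 100% = median of geldanamycin control wells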
Mdm2 MdmX conf: confirmation of human Mdm2/MdmX interaction inhibitors. Mdm2-MdmX binding, luminescent assay. inhibition, % at 8 µM. 10,000 compounds, 55% hits. shares compounds with Mdm2 MdmX PPI; in the data active means inhibition above about 40%
Full FLuc ctr: counter-screen for Mdm2/MdmX inhibitors: full-length luciferase; shares compounds with Mdm2 MdmX PPI; SaOS-2 full-length luciferase counterscreen, luminescence; inhibition, % at 8 µM; 6,200 compounds, 77% hits; AID 504607;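 active means mean inhibition at 8 µM reaching about 37%, which flags the compound as non-specific, limit read from the data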;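 further: p53-null SaOS-2 cells with luciferase driven by a doxycycline-inducible promoter; compound on cells about two nights before reading with doxycycline added after day one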
An asterisk follows results filed as active.

How did COc1ccc(C(C(=O)NC2CCCC2)N(C(=O)c2csnn2)C2CCCC2)cc1 (stereo not drawn) do in these assays?
Beta cell apopt: 3; PP5 primary: 1; Mdm2 MdmX PPI: 14; PP1 inh: -2; CSC inhib: -7; Calb FLC: -3

Results for Cc1cc(/C=C(\C#N)C(=O)N2CCOCC2)c(C)n1C1CCCC1 ?
Beta cell apopt: 1; PP5 primary: -3; Mdm2 MdmX PPI: 64*; PP1 inh: -7; CSC inhib: 0; Calb FLC: 3; Mdm2 MdmX conf: 68*; Full FLuc ctr: 158*

Results for N#C/C(=N\Nc1cccc([N+](=O)[O-])c1)C(=O)c1ccc(Br)cc1 ?
Beta cell apopt: 104*; PP5 primary: 2; Mdm2 MdmX PPI: 97*; PP1 inh: 13; CSC inhib: 102*; Calb FLC: 97*; Mdm2 MdmX conf: 89*; Full FLuc ctr: 21

What do the screens show for `COc1cc(-c2nc(C(=O)NC3CCN(Cc4ccccc4)CC3)cc3c2[nH]c2ccccc23)cc(OC)c1OC`?
Beta cell apopt: 36; PP5 primary: 7; Mdm2 MdmX PPI: 79*; PP1 inh: 14; CSC inhib: -7; Calb FLC: -1; Mdm2 MdmX conf: 56*; Full FLuc ctr: 50*

Results for COC(=O)C1=C(C(=O)OC)[C@@H]2N(Cc3ccccc3)c3ccccc3[C@@]23C[C@@H](C(=O)OC)N(C(=O)c2cccs2)C3=N1 ?
Beta cell apopt: -5; PP5 primary: 4; Mdm2 MdmX PPI: 60*; PP1 inh: 3; CSC inhib: 33; Calb FLC: 1; Mdm2 MdmX conf: 21

Results for CC1(C)CC(=O)C(CC(=O)NC2CCCc3ccccc32)C(=O)C1 (stereo not drawn) ?
Beta cell apopt: -10; PP5 primary: -1; Mdm2 MdmX PPI: -10; PP1 inh: 2; CSC inhib: -5; Calb FLC: -6

Results for O=c1c2ccccc2oc2cc(C#CC3(O)CCCCC3)ccc12 ?
Beta cell apopt: -2; PP5 primary: 3; Mdm2 MdmX PPI: 87*; PP1 inh: 3; CSC inhib: 19; Calb FLC: 10; Mdm2 MdmX conf: 76*; Full FLuc ctr: 98*

What do the screens show for `Cc1sc2nc(CN(C(=O)c3cccs3)C3CCCC3)[nH]c(=O)c2c1C`?
Beta cell apopt: 2; PP5 primary: -2; Mdm2 MdmX PPI: 3; PP1 inh: 5; CSC inhib: 14; Calb FLC: 3

How did CC1C(=O)C(C)(C)C(=O)OC1c1ccccc1 (stereo not drawn) do in these assays?
Beta cell apopt: 2; PP5 primary: 1; Mdm2 MdmX PPI: 2; PP1 inh: -2; CSC inhib: -8; Calb FLC: -1

Results for CCCc1cnc(NCCNCC(O)COc2ccc(Cl)c(Cl)c2)nc1 (stereo not drawn) ?
Beta cell apopt: 22; PP5 primary: -1; Mdm2 MdmX PPI: 56*; PP1 inh: 3; CSC inhib: 10; Calb FLC: 3; Mdm2 MdmX conf: 24

Results for Cc1ccc(C)c(N2CCN(C(=O)c3ccc4nc(N5CCOCC5)sc4c3)CC2)c1 ?
Beta cell apopt: -1; PP5 primary: 0; Mdm2 MdmX PPI: 17; PP1 inh: -3; CSC inhib: 3; Calb FLC: -5

How did COc1ccccc1NS(=O)(=O)c1cc(C(=O)NCC(c2ccco2)N2CCCCC2)ccc1C (stereo not drawn) do in these assays?
Beta cell apopt: 4; PP5 primary: -1; Mdm2 MdmX PPI: 7; PP1 inh: -3; CSC inhib: -1; Calb FLC: -3

How did Cc1cc(C(=O)COC(=O)c2ccccc2Br)c(C)n1CC1CCCO1 (stereo not drawn) do in these assays?
Beta cell apopt: 9; PP5 primary: -1; Mdm2 MdmX PPI: 91*; PP1 inh: -3; CSC inhib: -17; Calb FLC: -3; Mdm2 MdmX conf: 93*; Full FLuc ctr: 39*

Results for Cc1ccc(-n2[nH]c(C)c(/C=N/NC(=O)c3ccc([N+](=O)[O-])cc3)c2=O)c(C)c1 ?
PP5 primary: 3; Mdm2 MdmX PPI: 53*; PP1 inh: 1; CSC inhib: 36; Calb FLC: 103*; Mdm2 MdmX conf: 9

What do the screens show for `Cc1ccc2cc(CN(Cc3ccc(F)cc3)Cc3nnnn3C3CCCC3)c(=O)[nH]c2c1`?
Beta cell apopt: 1; PP5 primary: 2; Mdm2 MdmX PPI: 7; PP1 inh: 6; CSC inhib: 21; Calb FLC: inconclusive

Results for Cc1cc(C)nc(SCc2ccc(C(=O)N/N=C/c3ccc(C(=O)O)cc3)cc2)n1 ?
Beta cell apopt: -16; PP5 primary: 0; Mdm2 MdmX PPI: 4; PP1 inh: -2; CSC inhib: -7; Calb FLC: 14

What do the screens show for `Cc1cnn(-c2cc(N/N=C/c3cccc(F)c3)ncn2)c1`?
Beta cell apopt: -6; PP5 primary: 0; Mdm2 MdmX PPI: 75*; PP1 inh: 6; CSC inhib: -14; Calb FLC: -12; Mdm2 MdmX conf: 26

Results for Cc1nc(N)sc1C(=O)N1N=N1 ?
Beta cell apopt: -4; PP5 primary: -3; Mdm2 MdmX PPI: 4; PP1 inh: -2; CSC inhib: 32; Calb FLC: 9

How did C=CC[C@H](CC(=O)N(CCO)Cc1ccccc1)C(=O)N[C@H](COC(=O)[C@@H](CC=C)Cc1ccc(F)cc1)Cc1c[nH]c2ccccc12 do in these assays?
Beta cell apopt: 1; Mdm2 MdmX PPI: 86*; CSC inhib: 8; Mdm2 MdmX conf: 38; Full FLuc ctr: 71*

How did Cn1cccc1C(=O)NC(=O)COC(=O)CNC(=O)CNC(=O)c1ccc(Cl)cc1Cl do in these assays?
Beta cell apopt: -6; PP5 primary: 2; Mdm2 MdmX PPI: 9; PP1 inh: -8; CSC inhib: 0; Calb FLC: 16

How did COc1ccc(/C=N/Nc2cc(C)nc3ccccc23)cc1 do in these assays?
Beta cell apopt: 50; PP5 primary: 3; Mdm2 MdmX PPI: 98*; PP1 inh: 4; CSC inhib: 32; Calb FLC: -12; Mdm2 MdmX conf: 57*; Full FLuc ctr: 46*

Results for Cc1cc(C)c2c(N)c(C(=O)c3ccc(Cl)cc3Cl)sc2n1 ?
Beta cell apopt: 16; PP5 primary: 5; Mdm2 MdmX PPI: 70*; PP1 inh: 1; CSC inhib: 11; Calb FLC: -5; Mdm2 MdmX conf: 75*; Full FLuc ctr: 60*

How did COc1ccc(-c2oc3ncnc(NCCN4CCOCC4)c3c2-c2ccc(OC)cc2)cc1 do in these assays?
Beta cell apopt: 41; PP5 primary: 1; Mdm2 MdmX PPI: 80*; PP1 inh: -3; CSC inhib: 34; Calb FLC: 25; Mdm2 MdmX conf: 37

How did O=C(NNc1ccccc1[N+](=O)[O-])Nc1ccc(Cl)c(Cl)c1 do in these assays?
Beta cell apopt: -13; PP5 primary: 5; Mdm2 MdmX PPI: 87*; PP1 inh: 3; CSC inhib: -5; Calb FLC: -18; Mdm2 MdmX conf: 80*; Full FLuc ctr: 41*
